# From PubChem BioAssay
# A number with no mark means an inactive call.
# Test: cell viability in Huh7 cells, primary screen, cytotoxicity control for HCV replication inhibitor project, CellTiter-Glo luminescence, basal, 48 h (AID 1143);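 note: Huh7 hepatoma cells carrying a hepatitis C replication reporter with no stimulus; test concentration not given here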
# Details: Huh7 HCV replicon, higher = more signal, called active from +8 up or from −8 down
row,SMILES,z-score
1,CCCCN1CC=CC23O[C@@H]4C=CCOC(=O)[C@@H]4[C@H]2C(=O)N(CCO)[C@@H]3C1=O (stereo partly drawn),-0.238
2,C=CC[C@@]12N=C(c3ccc(OCCCO)cc3)O[C@@H]1c1ccccc1N(Cc1ccccc1)C2=O,-4.31
3,COCCOC(=O)N1C(=O)[C@@]2(c3cc(C#CCC(C(=O)OC)C(=O)OC)ccc31)[C@H](C(N)=O)[C@H]1C(=O)O[C@H](c3ccccc3)[C@H](c3ccccc3)N1[C@@H]2c1ccc(OCCO)cc1,-2.89
4,CCOC(=O)C1=C(C(=O)OCC)N(S(=O)(=O)CC[Si](C)(C)C)[C@H](c2ccccc2)CC1,-4.45
5,COC(=O)C1=CC(CCCO)=CC(c2ccc(CN3CCCC3)cc2)N(Cc2sc3ccccc3c2Cl)C=C1C(=O)OC (stereo not drawn),-3.24
6,C=CCNC(=O)[C@@H]1[C@H]2C(=O)O[C@H](c3ccccc3)[C@H](c3ccccc3)N2[C@H](c2ccc(O)cc2)[C@@]12C(=O)Nc1ccc(C#CC3(O)CCCCCC3)cc12,-0.794
7,NC(=O)NCC#Cc1ccc2c(c1)[C@]1(C(=O)N2)[C@H](C(=O)Nc2nc3ccccc3s2)[C@H]2C(=O)O[C@H](c3ccccc3)[C@H](c3ccccc3)N2[C@@H]1c1ccc(OCCO)cc1,0.378
8,COCCOC(=O)N1C(=O)[C@@]2(c3cc(C#CC4(O)CCCCCC4)ccc31)[C@H](c1ccccc1OCCO)N1[C@H](c3ccccc3)[C@H](c3ccccc3)OC(=O)[C@H]1[C@@H]2C(=O)N1CCCCCCC1,-4.01
